# Source: PubChem BioAssay (NMMLSC)
# Compounds with a hit are over-represented: about 1.1% of the library has one in this group of screens.
# MEP2-GFP yeast: modulators of TOR pathway MEP2-GFP in S. cerevisiae; S. cerevisiae MEP2-GFP strain, flow cytometry GFP, 3 h; 100% = DMSO control level; GFP response vs DMSO, % at 10 µM; 330,000 tested, 0.51% active; AID 2016;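 active = GFP response versus DMSO above a set limit, roughly screen mean plus 3 SD, cut at about 180% in these data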;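 also: median GFP fluorescence of the barcode-gated MEP2-GFP cells per well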
# CIT2-GFP yeast: alters CIT2-GFP fluorescence in TOR pathway yeast screen | S. cerevisiae CIT2-GFP strain, flow cytometry, 3 h; 100 means same as DMSO wells | GFP response vs DMSO, % at 10 µM | 320,000 tested, 0.065% active;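 active = GFP response relative to DMSO above a set limit, near the screen mean plus 3 SD, cut at about 150% in these data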;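 also: ratio of well median GFP fluorescence to mean of DMSO wells on the plate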
# AGP1-GFP MLPCN: modulators of TOR pathway AGP1-GFP in S. cerevisiae | S. cerevisiae AGP1-GFP multiplex flow cytometry, 3 h; GFP as percent of DMSO wells | GFP response vs DMSO, % at 10 µM | 320,000 tested, 0.02% active;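 active = GFP response relative to DMSO above a set limit, near screen average plus 3 SD, cut at about 150% in these data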;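 also: median GFP channel fluorescence of the gated AGP1 strain per well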
# RPL19A TOR yeast: yeast TOR pathway RPL19A-GFP modulation; S. cerevisiae RPL19A-GFP strain, flow cytometry, 3 h; hits give low values; 330,000 tested, 0.3% active; percent response vs DMSO, % at 10 µM; AID 2025;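 active = percent response vs DMSO below 50%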;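 also: median channel GFP fluorescence of the barcoded RPL19A-GFP strain; ratio of sample median GFP to plate DMSO average so 100% = DMSO; lower means less RPL19A-GFP as with rapamycin TOR inhibition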
# LAP4-GFP MLPCN: alters LAP4-GFP fluorescence in TOR pathway yeast screen | S. cerevisiae LAP4-GFP multiplex, flow cytometry GFP, 3 h; median GFP as percent of DMSO wells | GFP response vs DMSO, % at 10 µM | 320,000 tested, 0.34% active;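 active = GFP response vs DMSO above a set limit, about the screen mean plus 3 SD, cut at about 150% in these data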
# VLA-4 inh: inhibition in a human VLA-4 binding assay. P13612. VLA-4 expressing cells, ligand binding flow cytometry. inhibition, % (about 7 µM as worked out from the volumes in the protocol). 330,000 tested, 0.2% active. AID 2557; in the data active = inhibition above about 50%
# LAP4 cherry2: second confirmation of modulators of TOR reporter LAP4-GFP in yeast; shares compounds with LAP4-GFP MLPCN; S. cerevisiae LAP4-GFP strain, flow cytometry GFP, 3 h; AID 2621; 590 tested, 20% active; GFP response vs DMSO, % at 10 µM;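 active = GFP signal as percent of the solvent control above about 150%, meaning raised reporter expression, limit read from the data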;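 also: ratio of well median GFP fluorescence to plate DMSO mean so 100% = DMSO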
# MEP2 cherry2: second confirmation of modulators of TOR reporter MEP2-GFP in yeast; shares compounds with LAP4-GFP MLPCN; S. cerevisiae MEP2-GFP strain, flow cytometry GFP, 3 h; GFP response vs DMSO, % at 10 µM; 590 tested, 10% active; AID 2622;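 active = GFP signal above 150% of the solvent control wells, that is a rise of more than half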;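 also: median channel GFP fluorescence of all gated yeast cells per well; ratio of median GFP to plate DMSO average so 100% = DMSO level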
# RPL19A GFP CP2: second confirmation of modulators of TOR reporter RPL19A-GFP in yeast. shares compounds with LAP4-GFP MLPCN. S. cerevisiae RPL19A-GFP strain, flow cytometry GFP, 3 h; hits give low values; 100% means same as DMSO wells. GFP response vs DMSO, % at 10 µM. 590 tested, 3% active. AID 2623;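 active = under 65% GFP response relative to DMSO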;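 also: median GFP channel fluorescence per well over the all cells gate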
# CIT2-GFP pick2: reconfirmed modulator of CIT2-GFP TOR reporter in yeast. S. cerevisiae CIT2-GFP strain, flow cytometry GFP, 3 h; DMSO control wells read 100%. shares compounds with LAP4-GFP MLPCN. GFP response vs DMSO, % at 10 µM. 590 tested, 8% active;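 active = GFP response vs DMSO above about 150%, limit read from the data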;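 also: median green fluorescence per well over all gated yeast cells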
# AGP1-GFP pick2: second confirmation of modulators of TOR reporter AGP1-GFP in yeast | percent response vs DMSO, % at 10 µM | S. cerevisiae AGP1-GFP strain, flow cytometry GFP, 3 h | shares compounds with LAP4-GFP MLPCN | 590 tested, under 10 active;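 active = over 150 percent of DMSO response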;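 also: median GFP channel fluorescence over all cells without mother daughter split; sample median GFP divided by mean DMSO control so 100% equals DMSO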
# s288c autofluor: compound is autofluorescent in yeast s288c cells. shares compounds with LAP4-GFP MLPCN. S. cerevisiae s288c, 520 nm autofluorescence, flow cytometry, 3 h; hits give high values; zero means same as solvent-only cells. fluorescence change (kMESF span) at 33 µM. 610 tested, under 10 active. AID 2757;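 active = fluorescence span over the dose series, or activity score, above about 33, limit read from the data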
# Yeast autofl DR: yeast s288c autofluorescence artifact in dose response; fluorescence change (span) at 33 µM; shares compounds with LAP4-GFP MLPCN; 110 tested, under 10 active; S. cerevisiae s288c parental, compound autofluorescence, flow cytometry, 3 h;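 active = fluorescence change span, or the activity score built from it, above 25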
# TORC1 bypass: compounds blocking wildtype yeast growth but not TORC1 bypass cells. shares compounds with LAP4-GFP MLPCN. 120 tested, under 10 active. growth rating (0-3) at 30 µM. S. cerevisiae BY4741 spot growth rating, 48-72 h; hits give low values. AID 504456;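 active = growth rating at most 1 for wild type yeast while the TORC1 bypass strain still grows fully, rated 3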
# Starred values were filed as active, the others as inactive; i = inactive; u = inconclusive; x = not tested or not shown.
SMILES,MEP2-GFP yeast,CIT2-GFP yeast,AGP1-GFP MLPCN,RPL19A TOR yeast,LAP4-GFP MLPCN,VLA-4 inh,LAP4 cherry2,MEP2 cherry2,RPL19A GFP CP2,CIT2-GFP pick2,AGP1-GFP pick2,others
Cc1ccc(S(=O)(=O)N2CCC[C@H]2C(=O)OCc2cc(=O)oc3cc(C)ccc23)cc1,109,103,101,99,99,-4,x,x,x,x,x,
CC1CCN(S(=O)(=O)N2CCCC(C(=O)NCc3ccc(F)cc3)C2)CC1 (centres undefined),147,101,18,63,91,11,101,101,98,106,100,
O=C(C#Cc1ccccc1)c1ccco1,128,77,101,88,153*,12,156*,165*,85,128,118,s288c autofluor=0.61
COc1cc(/C=C/c2ccc3c(Br)cc(Br)c(O)c3n2)ccc1O,109,88,84,94,164*,-354,x,x,x,x,x,s288c autofluor=3.6
CSc1ncc2c(n1)-c1cc(C)ccc1SC2,104,111,102,102,86,5,x,x,x,x,x,
O=c1[nH]c(-c2ccc(Cl)cc2)cs1,94,84,81,63,120,3,104,112,99,102,105,s288c autofluor=0.1
Cc1nc(SCc2nc3cc(Cl)c(F)cc3[nH]2)c2oc3ccccc3c2n1,98,90,92,88,91,-6,x,x,x,x,x,
Cc1ccc(NC(=O)c2cc(NC(=O)c3ccco3)ccc2N2CCOCC2)cc1,100,94,97,98,103,1,x,x,x,x,x,
O=C1C(c2ccccc2)=[N+]([O-])c2ccccc21,93,89,87,105,160*,18,116,121,106,120,103,
COc1cccc(/C(C)=N/NC(=O)Cc2c(C)[nH][nH]c2=O)c1,103,102,98,106,81,-7,x,x,x,x,x,
Cc1cccc(NC(=O)CSc2nc3c([nH]c4ccccc43)c(=O)n2C)c1,102,101,98,106,105,9,x,x,x,x,x,
CC1(OC(=O)C2CCCC2)C(=O)C=C2C=C(c3ccsc3)OC=C2C1=O (centres undefined),174,u,9,82,99,41,x,x,x,x,x,
CCSc1nnc2ccc(-c3ccc(OC)c(OC)c3)nn12,97,151*,111,97,89,14,88,108,107,111,98,
O=C(CNS(=O)(=O)c1ccc(F)cc1)Nc1ccc(C(F)(F)F)cc1,101,x,101,104,95,6,x,x,x,x,x,
COc1ccc(NC(=O)Cn2c(=O)oc3cc(S(=O)(=O)N4CCCC4)ccc32)c(OC)c1,89,98,95,96,91,-11,x,x,x,x,x,
CCc1ccc(OCC(=O)NNC(=S)NC(=O)C2CC2)c(Br)c1,116,88,94,106,166*,23,x,x,x,x,x,s288c autofluor=0.71;Yeast autofl DR=0.73;TORC1 bypass=3
CC(C)c1ccc(OCC(=O)Nc2c3c(nn2C(C)(C)C)CS(=O)(=O)C3)cc1,106,95,97,98,103,38,x,x,x,x,x,
CCc1cc(=O)oc2c(CN3CCN(C)CC3)c(O)ccc12,88,92,87,82,x,11,x,x,x,x,x,
Cc1ccc(/C=N/NC(=O)c2ccccn2)s1,200*,110,106,81,140,10,x,x,x,x,x,
CC1(C)C2CCC(C2)C1(C)NC(=O)CN1CCCC1 (centres undefined),103,97,99,100,105,2,x,x,x,x,x,
O=c1cc(-c2ccccc2)cc(-c2ccccc2)n1O,97,69,89,99,194*,-4,137,189*,70,125,63,s288c autofluor=1.2
CC1CCN(C(=O)CN2C(=O)C(=O)N(C(C)C)C2=O)c2ccccc2S1 (centres undefined),88,93,100,92,90,-20,x,x,x,x,x,
COc1ccccc1C(=O)Nc1ccc(Br)cc1C,102,83,107,82,188*,-5,104,105,98,96,96,
CC(C)(C)OC(=O)NCc1ccc(CNC(=O)c2nc[nH]c2C(=O)N2CCN(c3ccccc3)CC2)cc1,106,94,97,102,90,0,x,x,x,x,x,
CC1CN(C(=O)Cn2cc(S(=O)(=O)CC(=O)N3CCOCC3)c3ccccc32)CC(C)O1 (centres undefined),114,163*,117,105,98,11,103,100,102,102,100,
SMILES,MEP2-GFP yeast,CIT2-GFP yeast,AGP1-GFP MLPCN,RPL19A TOR yeast,LAP4-GFP MLPCN,VLA-4 inh,LAP4 cherry2,MEP2 cherry2,RPL19A GFP CP2,CIT2-GFP pick2,AGP1-GFP pick2,others
COC(=O)c1ccc(/C=C(\C#N)C(=O)NC(C)c2ccccc2)cc1 (centres undefined),90,91,83,96,103,13,x,x,x,x,x,
CC(C)CC(=O)Nc1c2c(nn1-c1ccc(F)cc1)CS(=O)C2 (centres undefined),103,100,99,98,96,7,x,x,x,x,x,
Cc1ccc([C@@H]2CC=C(C(=O)O)[C@H](c3ccc(Cl)cc3)N2S(=O)(=O)c2ccccc2C)cc1,85,86,77,90,81,12,x,x,x,x,x,
CCOc1ccc(CCNC(=O)COC(=O)c2cccc(N(C)C)c2)cc1OCC,104,104,103,101,109,3,x,x,x,x,x,
O=C(CCCNC(=O)c1ccc(Cl)cc1)Nc1ccccc1C(F)(F)F,99,98,101,106,93,14,x,x,x,x,x,
Cc1nnc(NC(=O)CSc2nnc(C(C)NC(=O)c3ccccc3F)n2C)s1 (centres undefined),103,104,98,102,92,0,x,x,x,x,x,
Nc1nc(Nc2cccc(Cl)c2)nc(Nc2cccc(F)c2)c1[N+](=O)[O-],x,x,x,x,x,x,x,x,x,x,x,Yeast autofl DR=0.16;TORC1 bypass=3
